# PubChem BioAssay (EPA / NIEHS)
# “And” between values parts separate entries of the source, which are not always exact repeats. Equal entries are not always repeated. Results filed as inconclusive are left out. Some structures have more than one record in an assay (separate samples or runs), and their calls can disagree. The source made the active and inactive calls. Rule for the calls, unless noted: active = hit-call score of the fitted dose curve at least 0.9, where 1 is the maximum; inactive = score below 0.9.
# Assays:
# [1] = target: Estrogen-related receptor gamma (Homo sapiens) (UniProt P62508); assay: ATG_ERRg_TRANS: Attagene TRANS-FACTORIAL HepG2 Assay for human Estrogen-Related Receptor gamma (ERRg) (AID 2282977; active = hit-call score of the fitted dose curve at least 0.9, where 1 is the maximum;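 note: hits increase reporter signal over DMSO so potencies reflect activators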); conditions: HepG2 Attagene TRANS reporter, ERRg transactivation
# Outline: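 Exogenous NR-Gal4 chimera activity was assessed in HepG2 cells bearing transfected GAL4-UAS reporters. After 24 h dosing, total RNA underwent RT-PCR, fluorescent primer extension and HpaI digestion before capillary electrophoresis, with gain of signal scored against DMSO.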
# [2] = target: Glucocorticoid receptor (Homo sapiens) (UniProt P04150); assay: ATG_GR_TRANS: Attagene TRANS-FACTORIAL HepG2 Assay for human Glucocorticoid Receptor (GR) (AID 2282978; active = hit-call score of the fitted dose curve at least 0.9, where 1 is the maximum;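 note: activators score as hits since higher reporter transcript over DMSO is fitted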); conditions: HepG2 Attagene TRANS GR reporter, mRNA transcription
# Outline: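 HepG2 cells transiently transfected with multiplexed reporter units in which chimeric NR-GAL4 proteins drive GAL4-UAS reporters; 24 h compound exposure. Reporter mRNA measured by RT-PCR, 6-FAM labelling, HpaI digestion and capillary electrophoresis; gain-of-signal fitted versus DMSO.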
# [3] = target: Bile acid receptor (Homo sapiens) (UniProt Q96RI1); assay: ATG_FXR_TRANS: Attagene TRANS-FACTORIAL HepG2 Assay for Farnesoid X Receptor (FXR) (AID 2282979; active = hit-call score of the fitted dose curve at least 0.9, where 1 is the maximum;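 note: hits raise reporter mRNA above DMSO so AC50 marks FXR activation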); conditions: HepG2 Attagene TRANS FXR-GAL4 reporter transcription
# Outline: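 Reporter transcripts from transfected HepG2 cells were measured 24 h after dosing, using RT-PCR with capillary electrophoresis of 6-FAM-labelled fragments. The read-out reflects activity of exogenous FXR-Gal4 chimera on GAL4-UAS units, with induction relative to DMSO.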
# [4] = target: Oxysterols receptor LXR-alpha (Homo sapiens) (UniProt Q13133); assay: ATG_LXRa_TRANS: Attagene TRANS-FACTORIAL HepG2 Assay for human Liver X Receptor alpha (LXRa) (AID 2282980; active = hit-call score of the fitted dose curve at least 0.9, where 1 is the maximum); conditions: HepG2 Attagene TRANS reporter, LXRa transactivation
# Outline: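 Chemical-induced reporter mRNA measured by RT-PCR with fluorescent labelling and capillary electrophoresis after 24 h dosing of transiently transfected HepG2 cells expressing exogenous NR-Gal4 chimeras; increases scored against DMSO baseline.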
# [5] = target: Oxysterols receptor LXR-beta (Homo sapiens) (UniProt P55055); assay: ATG_LXRb_TRANS: Attagene TRANS-FACTORIAL HepG2 Assay for human Liver X Receptor beta (LXRb) (AID 2282981; active = hit-call score of the fitted dose curve at least 0.9, where 1 is the maximum); conditions: HepG2 Attagene TRANS GAL4-LXRb reporter, mRNA
# Outline: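 After 24 h of chemical treatment, transfected HepG2 cells yield total RNA; reporter cDNA is PCR-amplified, FAM-labelled, HpaI-cut and run on capillary electrophoresis. Signal reflects chimeric LXRb-Gal4 activity on GAL4-UAS reporters.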
# [6] = ATG_M_06_TRANS: Attagene TRANS-FACTORIAL HepG2 Assay for M06 Transcription Factor (Internal Marker) (AID 2282983; active = hit-call score of the fitted dose curve at least 0.9, where 1 is the maximum;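 note: reporter transcript level by RT-PCR then capillary electrophoresis fluorescence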); conditions: HepG2 Attagene TRANS M06 internal marker reporter
# Outline: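 Background-control reporter readout: after 24 h chemical exposure of transiently transfected HepG2 (GAL4-UAS reporter units), mRNA quantified by RT-PCR with fluorescent labeling and capillary electrophoresis. Gain-of-signal fitting against DMSO baseline.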
# [7] = ATG_M_32_TRANS: Attagene TRANS-FACTORIAL HepG2 Assay for M32 Transcription Factor (Internal Marker) (AID 2282984; active = hit-call score of the fitted dose curve at least 0.9, where 1 is the maximum;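 note: transcript level of a background control reporter unit measured by RT-PCR and capillary electrophoresis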); conditions: HepG2 Attagene TRANS M32 internal marker reporter
# Outline: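 Cell-based TRANS-format assay in HepG2: exogenous chimeric GAL4 reporter units transiently expressed, compounds applied 24 h. Reporter mRNA detected by RT-PCR plus capillary electrophoresis; this readout is an internal background marker.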
# [8] = target: Nuclear receptor subfamily 4 group A member 2 (Homo sapiens) (UniProt P43354); assay: ATG_NURR1_TRANS: Attagene TRANS-FACTORIAL HepG2 Assay for human Nuclear Receptor Related Protein 1 (NURR1) (AID 2282985; active = hit-call score of the fitted dose curve at least 0.9, where 1 is the maximum); conditions: HepG2 Attagene TRANS reporter, mRNA readout
# Outline: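 Measures transcriptional activation by an exogenous NR-Gal4 chimera in transfected HepG2 liver cells. After 24 h, reporter RNA is reverse-transcribed, amplified and resolved by capillary electrophoresis; DMSO defines baseline.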
# [9] = target: Transcriptional activator Myb (Homo sapiens) (UniProt P10242); assay: ATG_Myb_CIS: Attagene CIS-FACTORIAL HepG2 Assay for human Myeloblastosis (Myb) Proto-Oncogene Transcription Factor (AID 2282986); conditions: HepG2 Attagene CIS-FACTORIAL Myb reporter transcription; actives raise or lower the signal
# Outline: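 HepG2 cells were transiently transfected with cis-regulated multiple reporter transcription units reflecting endogenous Myb activity, then exposed to compound for 24 hours. Reporter mRNA was measured by RT-PCR with capillary electrophoresis; bidirectional fitting versus DMSO baseline.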
# [10] = target: Nuclear respiratory factor 1 (Homo sapiens) (UniProt Q16656); assay: ATG_NRF1_CIS: Attagene CIS-FACTORIAL HepG2 Assay for human Nuclear Respiratory Factor 1 (NRF1) Orphan Gene (AID 2282987); conditions: HepG2 NRF1 cis-element reporter, Attagene multiplex; actives raise or lower the signal
# Outline: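 HepG2 cells transiently transfected with multiple reporter transcription units under cis-regulatory promoter control, so endogenous transcription-factor activity is read. After 24 h compound exposure, reporter mRNA quantified by RT-PCR, fluorescent labelling, HpaI digestion and capillary electrophoresis; bidirectional fitting versus DMSO.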
# [11] = ATG_NFI_CIS: Attagene CIS-FACTORIAL HepG2 Assay for human Nuclear Factor I (NFI) (AID 2282989); conditions: HepG2 cis-regulatory reporter, NFI response element transcription; actives raise or lower the signal
# Outline: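 Multiplexed cis-reporter system in human HepG2 cells reports native TF activity as reporter mRNA induction 24 h post-dose. Fragments labelled with 6-FAM, HpaI-digested and resolved by capillary electrophoresis; activity fitted both directions versus DMSO.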
# [12] = target: Myc proto-oncogene protein (Homo sapiens) (UniProt P01106); assay: ATG_Myc_CIS: Attagene CIS-FACTORIAL HepG2 Assay for human Myelocytomatosis (Myc) Proto-Oncogene Transcription Factor (AID 2282990); conditions: HepG2, Attagene cis-reporter transcription factor activity; actives raise or lower the signal
# Outline: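 After 24 h chemical treatment of HepG2 cells carrying multiplexed cis-regulated reporter constructs, reporter transcripts quantified by RT-PCR and capillary electrophoresis of fluorescent fragments. Gain or loss fitted against DMSO baseline.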
# [13] = ATG_NF_kB_CIS: Attagene CIS-FACTORIAL HepG2 Assay for human Nuclear Factor Kappa B (NF-kB) (AID 2282991); conditions: HepG2 Attagene cis-factorial NF-kB reporter mRNA; actives raise or lower the signal
# Outline: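 HepG2 cells transiently transfected with multiplexed cis-element reporter units measuring endogenous transcription factor activity; reporter mRNA read 24 h after dosing by RT-PCR, fluorescent labelling, HpaI digestion and capillary electrophoresis. Bidirectional fit against DMSO baseline.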
# [14] = ATG_NRF2_ARE_CIS: Attagene CIS-FACTORIAL HepG2 Assay for human Nuclear Factor Erythroid 2 Related Factor 2 (NFR2) response to Antioxidant Response Elements (ARE) (AID 2282992); conditions: HepG2 Attagene ARE/NRF2 reporter, transcription factor activity; actives raise or lower the signal;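 note: reporter mRNA level measured by RT-PCR and capillary electrophoresis fluorescence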
# Outline: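 Endogenous transcription factor activity in human liver HepG2 cells is tracked via a cis-element-driven reporter within a multiplexed set. mRNA induction is read by RT-PCR and capillary electrophoresis after 24 h, with DMSO as baseline.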
# [15] = target: Cellular tumor antigen p53 (Homo sapiens) (UniProt P04637); assay: ATG_p53_CIS: Attagene CIS-FACTORIAL HepG2 Assay for human p53 Transcription Factor (AID 2282994); conditions: HepG2 p53 cis-element reporter, Attagene mRNA; actives raise or lower the signal
# Outline: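 Steps: transfect HepG2 with multiplexed cis reporter constructs; dose chemicals 24 h; extract RNA, reverse-transcribe, PCR-amplify reporter sequences; FAM-label, HpaI-digest, resolve fragments by CE. Activity fitted both directions relative to DMSO.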
# [16] = BSK_3C_TissueFactor: BioMAP Diversity Plus: 3C Assay for Tissue Factor Biomarker Activity (AID 2282997); conditions: BioMAP 3C HUVEC, tissue factor biomarker readout; actives raise or lower the signal
# Outline: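 Tissue factor on primary human umbilical vein endothelium was read by ELISA 24 h after dosing, gain or loss relative to DMSO. Cytotoxicity ran alongside via SRB (0.1%, TCA-fixed, 560 nm).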
# [17] = BSK_3C_uPAR: BioMAP Diversity Plus: 3C Assay for Urokinase-type plasminogen activator receptor (uPAR) Biomarker Activity (AID 2282998); conditions: BioMAP 3C HUVEC, uPAR biomarker ELISA; actives raise or lower the signal
# Outline: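 Values derive from bidirectional curve fitting relative to DMSO, which served as baseline of activity. uPAR was measured by ELISA in human umbilical vein endothelial primary cultures 24 h after compound addition.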
# [18] = BSK_3C_VCAM1: BioMAP Diversity Plus: 3C Assay for Vascular cell adhesion molecule 1 (VCAM1) Biomarker Activity (AID 2282999); conditions: BioMAP 3C HUVEC, VCAM1 ELISA, cytokine-stimulated; actives raise or lower the signal
# Outline: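 Activity fitted in both directions relative to DMSO, with ELISA measurement of the surface marker on primary HUVEC (3C) at 24 h post-treatment; parallel SRB staining (0.1% SRB, TCA-fixed, 560 nm) flagged overt cytotoxicity.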
# [19] = ATG_Oct_MLP_CIS: Attagene CIS-FACTORIAL HepG2 Assay for human Octamer-Binding Transcription Factor (Oct) (AID 2282993); conditions: HepG2 Attagene cis-factorial Oct reporter, mRNA; actives raise or lower the signal
# Outline: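 After 24 h compound exposure, transfected HepG2 cells were lysed for total RNA; reporter-specific cDNA was PCR-amplified, fluorescently labelled and sized by capillary electrophoresis. Bidirectional curve fitting used DMSO as baseline.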
# Cellular tumor antigen p53 (Homo sapiens), sequence (P04637 whole entry, looked up, the tested form may be a part): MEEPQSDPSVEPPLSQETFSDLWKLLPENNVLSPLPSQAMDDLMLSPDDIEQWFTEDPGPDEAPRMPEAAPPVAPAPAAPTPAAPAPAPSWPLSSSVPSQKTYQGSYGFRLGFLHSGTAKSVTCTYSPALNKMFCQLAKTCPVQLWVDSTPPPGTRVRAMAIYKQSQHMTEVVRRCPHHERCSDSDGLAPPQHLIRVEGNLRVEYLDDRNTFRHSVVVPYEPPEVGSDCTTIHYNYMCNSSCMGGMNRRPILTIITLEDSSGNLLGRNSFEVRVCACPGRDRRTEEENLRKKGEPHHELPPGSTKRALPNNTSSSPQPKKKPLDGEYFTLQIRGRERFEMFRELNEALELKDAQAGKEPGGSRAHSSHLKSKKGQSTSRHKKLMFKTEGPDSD
# Nuclear receptor subfamily 4 group A member 2 (Homo sapiens), sequence (P43354 whole entry, looked up, the tested form may be a part): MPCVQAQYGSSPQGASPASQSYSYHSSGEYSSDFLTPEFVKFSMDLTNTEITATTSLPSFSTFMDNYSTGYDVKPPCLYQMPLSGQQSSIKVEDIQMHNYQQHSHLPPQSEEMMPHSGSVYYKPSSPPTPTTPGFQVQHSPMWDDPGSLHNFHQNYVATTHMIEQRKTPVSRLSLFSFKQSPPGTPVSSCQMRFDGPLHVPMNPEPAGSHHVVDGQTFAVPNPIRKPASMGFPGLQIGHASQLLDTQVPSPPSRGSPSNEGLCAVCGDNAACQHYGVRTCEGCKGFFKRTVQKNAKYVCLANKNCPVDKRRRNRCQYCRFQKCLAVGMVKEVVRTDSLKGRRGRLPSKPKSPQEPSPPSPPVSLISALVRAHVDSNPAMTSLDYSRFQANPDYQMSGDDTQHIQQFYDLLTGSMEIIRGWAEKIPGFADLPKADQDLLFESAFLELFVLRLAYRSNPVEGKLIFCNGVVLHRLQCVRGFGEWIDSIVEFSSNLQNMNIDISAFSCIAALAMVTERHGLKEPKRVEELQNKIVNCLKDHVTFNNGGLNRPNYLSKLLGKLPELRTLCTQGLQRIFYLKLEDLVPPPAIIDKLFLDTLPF
# Oxysterols receptor LXR-beta (Homo sapiens), sequence (P55055 whole entry, looked up, the tested form may be a part): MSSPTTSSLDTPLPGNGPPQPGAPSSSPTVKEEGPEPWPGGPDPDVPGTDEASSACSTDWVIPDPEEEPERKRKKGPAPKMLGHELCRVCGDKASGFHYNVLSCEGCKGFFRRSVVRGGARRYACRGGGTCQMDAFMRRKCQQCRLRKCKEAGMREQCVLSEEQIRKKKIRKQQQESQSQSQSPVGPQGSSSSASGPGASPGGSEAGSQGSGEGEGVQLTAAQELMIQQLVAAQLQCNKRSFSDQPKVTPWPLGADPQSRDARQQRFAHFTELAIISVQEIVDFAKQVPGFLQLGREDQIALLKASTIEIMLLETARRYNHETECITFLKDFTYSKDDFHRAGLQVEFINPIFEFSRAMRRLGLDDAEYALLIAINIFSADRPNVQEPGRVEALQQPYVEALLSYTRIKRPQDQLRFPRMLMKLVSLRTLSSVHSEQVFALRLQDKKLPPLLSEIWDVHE
# Nuclear respiratory factor 1 (Homo sapiens), sequence (Q16656 whole entry, looked up): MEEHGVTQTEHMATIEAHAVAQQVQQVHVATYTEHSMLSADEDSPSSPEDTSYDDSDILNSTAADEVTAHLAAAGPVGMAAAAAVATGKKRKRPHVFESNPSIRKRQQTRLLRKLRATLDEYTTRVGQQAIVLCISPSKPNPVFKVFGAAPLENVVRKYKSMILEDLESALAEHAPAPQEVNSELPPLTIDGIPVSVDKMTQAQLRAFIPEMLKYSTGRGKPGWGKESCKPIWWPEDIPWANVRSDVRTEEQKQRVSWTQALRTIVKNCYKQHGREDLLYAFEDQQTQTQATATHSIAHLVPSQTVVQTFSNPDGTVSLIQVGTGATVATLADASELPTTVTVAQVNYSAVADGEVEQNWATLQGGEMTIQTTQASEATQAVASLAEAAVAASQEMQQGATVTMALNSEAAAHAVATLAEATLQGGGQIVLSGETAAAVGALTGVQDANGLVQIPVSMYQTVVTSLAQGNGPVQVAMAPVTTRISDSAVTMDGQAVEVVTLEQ
# Transcriptional activator Myb (Homo sapiens), sequence (P10242 whole entry, looked up): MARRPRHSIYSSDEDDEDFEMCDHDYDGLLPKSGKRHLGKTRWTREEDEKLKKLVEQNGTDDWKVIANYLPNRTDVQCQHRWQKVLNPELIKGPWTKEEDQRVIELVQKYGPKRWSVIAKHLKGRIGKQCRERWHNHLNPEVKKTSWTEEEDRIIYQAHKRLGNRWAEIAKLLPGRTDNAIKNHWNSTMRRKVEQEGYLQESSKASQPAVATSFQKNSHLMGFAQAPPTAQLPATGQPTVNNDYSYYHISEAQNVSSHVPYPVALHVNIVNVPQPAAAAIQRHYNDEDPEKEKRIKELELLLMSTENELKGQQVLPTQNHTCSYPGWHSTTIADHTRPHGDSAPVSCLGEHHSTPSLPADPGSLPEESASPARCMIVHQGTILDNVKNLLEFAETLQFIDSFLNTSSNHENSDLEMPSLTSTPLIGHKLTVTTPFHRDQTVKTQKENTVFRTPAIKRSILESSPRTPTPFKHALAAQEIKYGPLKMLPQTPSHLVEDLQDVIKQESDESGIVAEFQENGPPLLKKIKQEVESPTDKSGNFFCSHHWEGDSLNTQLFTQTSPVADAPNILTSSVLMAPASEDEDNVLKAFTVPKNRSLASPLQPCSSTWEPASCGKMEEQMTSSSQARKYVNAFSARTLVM
# Bile acid receptor (Homo sapiens), sequence (Q96RI1 whole entry, looked up, the tested form may be a part): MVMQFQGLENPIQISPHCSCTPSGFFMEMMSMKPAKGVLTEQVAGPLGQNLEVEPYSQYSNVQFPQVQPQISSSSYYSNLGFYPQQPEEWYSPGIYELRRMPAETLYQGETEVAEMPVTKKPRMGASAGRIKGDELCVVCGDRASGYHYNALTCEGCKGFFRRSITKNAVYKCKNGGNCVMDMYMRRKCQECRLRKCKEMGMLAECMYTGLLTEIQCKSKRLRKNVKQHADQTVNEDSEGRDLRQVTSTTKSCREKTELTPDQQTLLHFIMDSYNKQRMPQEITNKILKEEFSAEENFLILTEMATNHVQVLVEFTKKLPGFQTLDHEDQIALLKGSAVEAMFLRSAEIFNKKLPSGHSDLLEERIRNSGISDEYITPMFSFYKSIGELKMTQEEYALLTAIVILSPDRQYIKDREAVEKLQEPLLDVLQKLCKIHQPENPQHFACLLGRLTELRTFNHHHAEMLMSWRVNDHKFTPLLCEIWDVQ
# Myc proto-oncogene protein (Homo sapiens), sequence (P01106 whole entry, looked up, the tested form may be a part): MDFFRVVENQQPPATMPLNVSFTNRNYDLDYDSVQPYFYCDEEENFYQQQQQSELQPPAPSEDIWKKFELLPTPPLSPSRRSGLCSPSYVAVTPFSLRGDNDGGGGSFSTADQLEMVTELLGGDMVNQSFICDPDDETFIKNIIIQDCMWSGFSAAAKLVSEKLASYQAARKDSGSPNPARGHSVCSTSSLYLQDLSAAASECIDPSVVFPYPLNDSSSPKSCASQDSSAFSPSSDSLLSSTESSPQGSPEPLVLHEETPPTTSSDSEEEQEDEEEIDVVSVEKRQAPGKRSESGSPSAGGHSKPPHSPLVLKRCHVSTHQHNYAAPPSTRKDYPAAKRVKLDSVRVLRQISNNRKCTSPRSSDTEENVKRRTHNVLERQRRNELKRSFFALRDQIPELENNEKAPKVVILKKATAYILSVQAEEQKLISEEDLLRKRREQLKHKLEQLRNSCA
# Oxysterols receptor LXR-alpha (Homo sapiens), sequence (Q13133 whole entry, looked up, the tested form may be a part): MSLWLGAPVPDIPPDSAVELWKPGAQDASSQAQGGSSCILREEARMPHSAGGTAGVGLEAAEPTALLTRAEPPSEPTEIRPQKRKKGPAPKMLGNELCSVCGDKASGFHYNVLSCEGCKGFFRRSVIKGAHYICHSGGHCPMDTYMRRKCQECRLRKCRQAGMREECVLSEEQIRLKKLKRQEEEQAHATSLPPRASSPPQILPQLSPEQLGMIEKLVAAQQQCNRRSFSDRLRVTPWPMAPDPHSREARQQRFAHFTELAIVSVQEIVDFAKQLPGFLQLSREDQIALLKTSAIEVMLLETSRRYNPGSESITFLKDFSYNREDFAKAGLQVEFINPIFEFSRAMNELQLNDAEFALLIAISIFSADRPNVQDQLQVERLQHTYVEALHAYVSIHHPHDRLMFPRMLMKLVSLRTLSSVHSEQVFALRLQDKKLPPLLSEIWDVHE
# Glucocorticoid receptor (Homo sapiens), sequence (P04150 whole entry, looked up, the tested form may be a part): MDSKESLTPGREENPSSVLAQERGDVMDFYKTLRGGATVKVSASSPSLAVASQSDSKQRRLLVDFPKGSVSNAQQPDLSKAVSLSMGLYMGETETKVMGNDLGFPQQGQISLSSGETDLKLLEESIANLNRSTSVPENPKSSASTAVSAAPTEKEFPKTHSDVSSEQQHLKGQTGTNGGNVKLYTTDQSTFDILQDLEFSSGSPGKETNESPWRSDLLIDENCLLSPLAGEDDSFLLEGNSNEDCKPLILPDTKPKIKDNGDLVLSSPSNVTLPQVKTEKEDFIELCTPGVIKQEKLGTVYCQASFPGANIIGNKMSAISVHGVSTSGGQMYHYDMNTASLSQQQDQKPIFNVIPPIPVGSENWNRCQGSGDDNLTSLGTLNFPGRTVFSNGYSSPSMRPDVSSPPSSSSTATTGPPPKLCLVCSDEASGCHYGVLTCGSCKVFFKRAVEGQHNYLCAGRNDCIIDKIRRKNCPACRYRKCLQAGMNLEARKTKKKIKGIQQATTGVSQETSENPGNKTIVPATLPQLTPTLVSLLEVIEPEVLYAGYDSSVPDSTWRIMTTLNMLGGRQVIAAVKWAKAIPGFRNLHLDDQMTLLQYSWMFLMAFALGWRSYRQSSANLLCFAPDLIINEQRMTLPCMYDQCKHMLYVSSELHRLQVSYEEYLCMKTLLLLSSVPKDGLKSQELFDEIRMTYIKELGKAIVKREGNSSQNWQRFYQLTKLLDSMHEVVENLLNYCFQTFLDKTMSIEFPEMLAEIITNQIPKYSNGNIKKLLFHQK
structure (smiles),measurement,setting,value
ClC(Cl)=C(c1ccc(Cl)cc1)c1ccc(Cl)cc1,outcome,[1],inactive
same,outcome,[2],inactive
same,outcome,[3],inactive
same,outcome,[4],inactive
same,outcome,[5],inactive
same,outcome,[6],inactive
same,outcome,[7],inactive
same,outcome,[8],inactive
same,outcome,[9],inactive
same,AC50,[10],61.1 µM (active) and 100 µM (active)
same,outcome,[10],inactive
same,AC50,[11],100 µM (active) and 114 µM (active) and 152 µM (active)
same,AC50,[12],169 µM (active) and 129 µM (active)
same,outcome,[12],inactive
same,outcome,[13],inactive
same,AC50,[14],50.7 µM (active) [middle of 4 runs]
same,outcome,[15],inactive
same,AC50,[16],29.4 µM (active)
same,AC50,[17],33.4 µM (active)
same,AC50,[18],31.3 µM (active)
COc1ccc(O)c(C(C)(C)C)c1,outcome,[2],inactive
same,outcome,[3],inactive
same,outcome,[6],inactive
same,outcome,[7],inactive
same,outcome,[9],inactive
same,outcome,[10],inactive
same,outcome,[11],inactive
same,outcome,[12],inactive
same,AC50,[14],39 µM (active)
same,AC50,[19],143 µM (active)
same,outcome,[15],inactive
same,outcome,[16],inactive
same,outcome,[17],inactive
same,outcome,[18],inactive
CC(C)(c1ccccc1)c1ccc(O)cc1,outcome,[2],inactive
same,AC50,[3],48.9 µM (active)
same,outcome,[3],inactive
same,outcome,[4],inactive
same,outcome,[5],inactive
same,outcome,[6],inactive
same,outcome,[7],inactive
same,outcome,[8],inactive
same,AC50,[9],51.8 µM (active)
same,outcome,[9],inactive
same,outcome,[10],inactive
same,AC50,[11],49.6 µM (active)
same,outcome,[11],inactive
same,AC50,[12],33.4 µM (active)
same,outcome,[12],inactive
same,AC50,[13],53.1 µM (active) and 50.4 µM (active)
same,outcome,[13],inactive
same,AC50,[15],57 µM (active)
same,outcome,[15],inactive
same,AC50,[16],30.5 µM (active)
same,AC50,[17],31.1 µM (active)
same,AC50,[18],32.9 µM (active)
